PubChem BioAssay
The source made the active and inactive calls. Unless noted, no rule for the calls is given here.

Assays:
[1] = A549 cell viability effects, profiling panel, calcein-AM fluorescence, 48 h, basal (AID 1162); settings: higher = more signal; also: test concentration not given here
[2] = adipocyte viability effects, profiling panel, cell-based, 3T3-L1 adipocytes, calcein-AM fluorescence, 48 h, basal (AID 1163); settings: 3T3-L1 adipocytes viability, higher = more signal; also: test concentration not given here
[3] = HepG2 cell viability effects, profiling panel, calcein-AM fluorescence, 48 h, basal (AID 1164); settings: higher = more signal; also: test concentration not given here
[4] = MM1S cell viability effects, profiling panel, calcein-AM fluorescence, 48 h, basal (AID 1165); settings: higher = more signal;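 also: viability of MM1S multiple myeloma cells under basal unstimulated conditions; test concentration not given here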
[5] = basal RPMI8226 viability, no added stimulus, profiling panel, cell-based, calcein-AM fluorescence, 48 h, PK04 Diversity Set (AID 1166); settings: RPMI8226 myeloma viability, higher = more signal;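 also: cells grown under basal conditions without added stimulus; test concentration not given here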
[6] = basal HepG2 mitochondrial membrane potential changes, profiling panel, cell-based, JC-1 fluorescence, 24 h, 100 nL compound (AID 1167); settings: higher = more signal; also: test concentration not given here
[7] = basal 3T3-L1 adipocyte mitochondrial potential changes, profiling panel, cell-based, JC-1 fluorescence, 3T3-L1 adipocytes, 24 h, 100 nL compound (AID 1168); settings: JC-1 mitochondrial fluorescence, higher = more signal, called active from +8 up or from −8 down; also: test concentration not given here
[8] = basal RPMI8226 mitochondrial membrane potential changes, profiling panel, cell-based, JC-1 fluorescence, 24 h, 100 nL compound (AID 1169); settings: RPMI8226 myeloma, JC-1 mitochondrial potential fluorescence, higher = more signal; also: test concentration not given here
[9] = basal MM1S mitochondrial membrane potential changes, profiling panel, cell-based, JC-1 fluorescence, 24 h, 100 nL compound (AID 1170); settings: higher = more signal; also: test concentration not given here
[10] = A549 lung cancer cell viability effects, profiling panel, resazurin fluorescence, 24 h, PK04 Diversity Set (AID 1171); settings: higher = more signal, called active from +8 up or from −8 down; also: test concentration not given here
[11] = HepG2 liver cancer cell viability effects, profiling panel, resazurin fluorescence, 24 h, PK04 Diversity Set (AID 1172); settings: higher = more signal; also: test concentration not given here
[12] = basal S. cerevisiae growth modulation, no modifier, primary screen, OD600, strain BY4716, 24 h, basal condition (AID 1173); settings: OD600, 24 h, higher = more signal, called active from +8 up or from −8 down
[13] = MM1S myeloma cell viability, profiling panel, resazurin fluorescence, basal, 24 h, PK04 Diversity Set (AID 1174); settings: higher = more signal, called active from +8 up or from −8 down;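 also: MM1S multiple myeloma cell line; test concentration not given here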
[14] = target: Dihydroorotate dehydrogenase (quinone), mitochondrial (Plasmodium falciparum (isolate 3D7)) (UniProt Q08210); assay: PfDHODH enzyme inhibitors, primary screen, biochemical, C-terminal His tag, absorbance 600 nm (AID 1175); settings: DCIP absorbance 600 nm, higher = more signal, called active from +8 up or from −8 down;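 also: recombinant parasite enzyme with a five histidine tag at its C terminus; test concentration not given here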
Chain of Dihydroorotate dehydrogenase (quinone), mitochondrial (Plasmodium falciparum (isolate 3D7)) (Q08210 whole entry, looked up): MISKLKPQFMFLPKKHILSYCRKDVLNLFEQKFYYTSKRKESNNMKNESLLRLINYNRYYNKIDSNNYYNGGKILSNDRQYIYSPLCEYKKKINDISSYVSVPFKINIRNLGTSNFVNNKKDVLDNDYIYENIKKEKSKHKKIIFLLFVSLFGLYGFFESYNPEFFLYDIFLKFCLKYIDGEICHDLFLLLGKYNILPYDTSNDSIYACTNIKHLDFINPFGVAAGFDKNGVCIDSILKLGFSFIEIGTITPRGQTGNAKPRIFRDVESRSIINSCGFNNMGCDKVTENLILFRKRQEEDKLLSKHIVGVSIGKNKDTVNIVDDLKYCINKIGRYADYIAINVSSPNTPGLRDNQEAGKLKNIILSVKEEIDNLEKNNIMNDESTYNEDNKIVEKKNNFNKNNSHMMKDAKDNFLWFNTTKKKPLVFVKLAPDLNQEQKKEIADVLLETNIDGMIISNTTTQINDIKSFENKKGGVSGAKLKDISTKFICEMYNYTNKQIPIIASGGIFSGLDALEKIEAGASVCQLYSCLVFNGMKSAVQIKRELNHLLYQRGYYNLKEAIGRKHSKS

[15] = P. aeruginosa biofilm formation inhibitors, primary screen, strain PAO1, LB-PBS medium, absorbance 600 nm (AID 1176); also: test concentration not given here; settings: P. aeruginosa PAO1 growth/biofilm, A600, 12 h; higher = more signal
[16] = S. cerevisiae RM11-1a growth modifiers, primary screen, strain RM11-1a, OD600, basal, 24 h (AID 1177); settings: OD600, 24 h, higher = more signal, called active from +8 up or from −8 down;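 also: cultures grown under basal conditions with no added stressor; test concentration not given here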
[17] = E. coli acrAB mutant growth effects, primary screen, E. coli filamentation inducers, strain DRC39, OD650, 24 h (AID 1178); settings: higher = more signal, called active from +8 up or from −8 down;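 also: growth measured as culture turbidity by optical density at 650 nm; test concentration not given here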
[18] = E. coli acrAB mutant growth effects, primary screen, E. coli filamentation inducers, strain DRC39, OD650, 48 h (AID 1179);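 also: screen aims at cell division blockers that make cells filament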; settings: E. coli DRC39 delta-acrAB growth, higher = more signal, called active from +8 up or from −8 down
[19] = RPMI8226 myeloma cell viability, profiling panel, resazurin fluorescence, basal, 24 h, PK04 Diversity Set (AID 1180); settings: higher = more signal;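 also: RPMI8826 multiple myeloma cell line at 5000 cells per well; test concentration not given here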
[20] = target: E3 ubiquitin-protein ligase XIAP (Homo sapiens) (UniProt P98170); assay: XIAP binders, primary screen, biophysical, small-molecule microarray, fluorescence 635 nm (AID 1181); settings: small-molecule microarray binding, higher = more signal;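 also: score merges 667 nm emission and signal to noise over triplicate slides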
Chain of E3 ubiquitin-protein ligase XIAP (Homo sapiens) (P98170 whole entry, looked up): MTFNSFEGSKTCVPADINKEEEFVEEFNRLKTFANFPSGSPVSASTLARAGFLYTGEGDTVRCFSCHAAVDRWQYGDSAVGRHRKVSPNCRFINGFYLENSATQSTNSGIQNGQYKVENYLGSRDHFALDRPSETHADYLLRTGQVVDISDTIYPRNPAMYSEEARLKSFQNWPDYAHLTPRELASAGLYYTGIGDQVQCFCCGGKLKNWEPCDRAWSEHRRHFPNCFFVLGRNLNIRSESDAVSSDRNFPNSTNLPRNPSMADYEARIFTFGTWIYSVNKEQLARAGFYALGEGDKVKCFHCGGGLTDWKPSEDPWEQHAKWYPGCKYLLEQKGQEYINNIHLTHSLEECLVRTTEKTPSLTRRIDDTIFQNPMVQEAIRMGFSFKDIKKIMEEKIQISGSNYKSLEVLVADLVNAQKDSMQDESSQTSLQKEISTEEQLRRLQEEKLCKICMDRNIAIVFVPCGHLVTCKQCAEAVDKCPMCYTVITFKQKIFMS

Structure (SMILES)	z-score [1]	z-score [2]	z-score [3]	z-score [4]	z-score [5]	z-score [6]	z-score [7]	z-score [8]	z-score [9]	z-score [10]	z-score [11]	z-score [12]	z-score [13]	composite z-score [14]	z-score [15]	z-score [16]	z-score [17]	z-score [18]	z-score [19]	composite z-score [20]
C[C@@H](c1ccccc1)N1C(=O)[C@H]2[C@H]3[C@H](O)[C@H](O)CC(=NO[C@@H]4O[C@H](CO)[C@@H](O)[C@H](O)[C@H]4O)[C@H]3CC[C@H]2C1=O	-0.306	0.221	-0.492	0.254	-0.599	-0.364	-0.507 (inactive)	0.0338	-0.15	-0.154 (inactive)	-0.495	0.561 (inactive)	0.174 (inactive)	-0.28 (inactive)	0.389 (inactive)	0.0857 (inactive)	-0.837 (inactive)	0.11 (inactive)	0.577	0.057
CCOC(=O)NN=C1C[C@@H](O)[C@@H](O)[C@@H]2[C@@H]3C(=O)N(c4cccc(Oc5ccccc5)c4)C(=O)[C@@H]3CC[C@H]12	0.285	1.01	-0.0233	0.0687	0.443	1.03	0.675 (inactive)	0.00981	-1.56	-0.263 (inactive)	0.287	-0.946 (inactive)	-1.12 (inactive)	-1.59 (inactive)	1.05 (inactive)	-1.39 (inactive)	0.0624 (inactive)	-0.642 (inactive)	0.529	-0.106
COC(=O)[C@H](C)NC(=O)CCC1CC(OC(=O)NCc2cccc3ccccc23)CC2(CCCC(COC(=O)NCC(c3ccccc3)c3ccccc3)O2)O1 (stereo not given in full)	-0.101	-0.294	-0.618	-3.41	-1.22	1.21	-0.0303 (inactive)	-0.125	-0.493	2.23 (inactive)	1.64	-0.425 (inactive)	0.945 (inactive)	0.0975 (inactive)	-1.24 (inactive)	0.15 (inactive)	0.0127 (inactive)	0.393 (inactive)	1.04	-0.108
CCCNC(=O)OC[C@H]1O[C@H](CCON=C(C)CCN2CCc3nc(CC)c(CC)cc3C2)C=C[C@@H]1Oc1ccc(OC)cc1	-0.142	0.73	-0.304	-2.95	-3.14	4.22	-1.48 (inactive)	-0.0505	0.598	-0.245 (inactive)	-1.09	-0.139 (inactive)	-1.45 (inactive)	0.358 (inactive)	-0.598 (inactive)	0.02 (inactive)	-1.13 (inactive)	-1.53 (inactive)	0.622	-0.0559
CCN1C(=O)[C@@H]2[C@H]3C(=CC[C@@H]2C1=O)C1(OCCCO1)[C@H]1O[C@H]1[C@H]3O	-4.56	-1.03	-4.61	-3.56	-3.24	-3.62	-5.63 (inactive)	-1.04	-3.04	-3.14 (inactive)	-2.61	-9.39 (active)	-8.78 (active)	-18.3 (active)	2.64 (inactive)	1.15 (inactive)	-0.124 (inactive)	-0.985 (inactive)	-5.89	-0.141
CC(CCN1CCc2nc(-c3ccccc3)c(-c3ccccc3)cc2C1)=NOC[C@@H](O)COCc1ccco1	1.53	-0.0838	2.01	-0.293	0.465	1.65	-0.278 (inactive)	1.09	-0.174	-0.684 (inactive)	-1.2	-2 (inactive)	-1.88 (inactive)	-0.727 (inactive)	-0.0417 (inactive)	0.358 (inactive)	0.943 (inactive)	1.14 (inactive)	-1.31	0.239
CCO[C@H](c1cc(OC)cc([N+](=O)[O-])c1OC)[C@H](C)C=CCC(=O)OC	1.23	-0.629	0.381	1.02	0.799	0.879	0.269 (inactive)	0.752	-0.929	-0.625 (inactive)	-0.0508	-2.19 (inactive)	-1.43 (inactive)	-0.278 (inactive)	0.18 (inactive)	0.343 (inactive)	0.884 (inactive)	0.38 (inactive)	-0.622	0.601
CC(CCN1CCCCc2nc(C)c(C)cc21)=NO[C@@H](C)c1cn([C@H](CO)Cc2ccccc2)nn1	0.455	-0.374	0.0163	0.313	0.307	-1.33	-0.151 (inactive)	0.878	-0.859	-0.32 (inactive)	-0.841	0.102 (inactive)	-1.85 (inactive)	-1.55 (inactive)	-0.631 (inactive)	0.736 (inactive)	0.882 (inactive)	1.46 (inactive)	-0.483	-0.127
COC(=O)CC=C[C@H](C)[C@@H](OCc1cccc(Br)c1)[C@@H](C)[C@H](OC)C1CCCCC1	0.836	0.128	1.21	-2.16	-0.474	0.918	0.831 (inactive)	0.00209	-0.324	0.0303 (inactive)	-0.363	-0.949 (inactive)	0.0742 (inactive)	-0.498 (inactive)	-1.16 (inactive)	0.161 (inactive)	0.474 (inactive)	-0.596 (inactive)	-0.171	-0.318
